A selection: hits, their analogues and other compounds. The true share with any hit is near 3%.
p53null 39C tox – selectivity test: cytotoxicity in p53 null cells, nonpermissive temperature; 55,000 tested, 0.97% active; Potency, µM (series often up to 46.1 µM), without a hit: top-dose activity, negative = cell killing, usual class: cytotoxic; H1299 p53-null (neo) cells, 39C, ATPlite viability, 24 h;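 also: 0% = DMSO only and -100% = full killing by 100 µM tamoxifen; nearly all actives have a fitted effect of over 50% in size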
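Concentration-response (up to 46 uM) was run for 24 h at the nonpermissive 39C on H1299-p53A138V or H1299-neo cells. ATP content was measured with ATPlite luminescence. AC50 values were Hill-modeled after normalizing between DMSO and 100 uM tamoxifen killing.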
PMP22 txn – modulators of PMP22 gene transcription in S16 Schwann cells | S16 Pmp22-F2sN Schwann cells, FLuc/NLuc coincidence luminescence, 24 h | Potency, µM (top dose mostly 57.5 µM), inactives show at the top dose activity change, negative = inhibition, actives largely listed as inhibitors | 43,000 tested, 2% active; active = clear falling dose curves in both reporters; inconclusive = both reporters move, but less clearly or upward; inactive = either reporter flat; the % is the NLuc reporter signal
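Reporter cells (S16 Pmp22-F2sN, 500–1,000 per well) exposed to compounds for 24 h, 37C, 5% CO2; lysis with FLuc read after 10 min, then Stop&Glo and NLuc read after 10 min.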
mTORC1 inh – mTORC1 pathway inhibition measured by phospho-rpS6; Tsc2-/- p53-/- MEF, phospho-rpS6 immunofluorescence/PI, 24 h; 44,000 tested, 0.78% active; AID 493208; Potency, µM (doses to about 38.3 µM), for inactives: at the top dose activity change, negative = inhibition, usual class: inhibitors;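 also: plate controls were DMSO for no effect and rapamycin for full effect; nearly all actives have a fitted effect of over 50% in size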
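Compounds act on Tsc2-/-, p53-/- fibroblasts carrying an empty vector for 24 h before fixation and dual staining for phospho-S6 and DNA (propidium iodide). Values are percentages of cells above a rapamycin-defined pS6/PI threshold.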
OvCa metastasis – inhibitors of ovarian cancer cell adhesion and invasion in omental model; 46,000 tested, 0.1% active; SKOV3ip1-GFP adhesion/invasion on 3D omental model, fluorescence; Potency, µM (series often up to 45.8 µM), without a hit: at the top dose activity change, negative = inhibition, most hits filed as inhibitors;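 also: plate controls were DMSO wells for no effect and tomatine positive control wells for full effect; nearly all actives have a fitted effect of over 65% in size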
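Adhesion/invasion was scored as fixed GFP-labeled SKOV3ip1 cell counts (488/509 nm), normalized to DMSO and tomatine controls. Cancer cells in serum-free medium, with four compound doses (0.36-46 umol/L), sat 2 hr at RT then 16 hr at 37 C on a 48 hr fibroblast/mesothelial/ECM culture.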
p53null 32C kill – kills p53 null cells at the permissive temperature. Potency, µM (doses to about 46.1 µM), for inactives: top-dose activity change, negative = cytotoxicity, actives largely listed as cytotoxic. AID 903. 55,000 tested, 0.62% active. H1299-neo p53 null cells, ATP luminescence, 24 h, 32C;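 also: 0% = DMSO only and -100% = full killing by 100 µM tamoxifen; nearly all actives have a fitted effect of over 55% in size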
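H1299-neo (p53 null) cells, 600/well, treated 24 h at 32C with compound up to 46 uM; ATPlite luminescence viability, normalized to DMSO and 100 uM tamoxifen; AC50 by Hill fit.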
S16 F2sN tox – toxic to S16 Pmp22-F2sN Schwann cells. S16 Pmp22-F2sN Schwann cells viability, CellTiter-Glo, 24 h. Potency, µM (doses to about 57.5 µM), without a hit: at the top dose activity change, negative = cytotoxicity, most hits filed as cytotoxic. 43,000 tested, 0.48% active; also: nearly all actives have a fitted effect of over 65% in size
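Viability was measured by CellTiter-Glo luminescence (15 min, room temperature). This followed 24 h at 37 °C of compound exposure (23 nL pin transfer) in S16 Pmp22-F2sN Schwann cells, 500-1,000 per well.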
* hit, by the source's call; i = inactive; u = inconclusive; x = not tested or not shown. Unless noted, calls follow the shape of the dose curve; as a rule, active = well fitted curve in the direction sought with a large enough effect; inconclusive = small, poorly fitted or top-dose-only effect, or another doubt; inactive = no such curve, though single readings can be large; an effect the other way counts as inactive or inconclusive. Unless noted, % is scaled to controls: 0 for no effect and ±100 for the full control effect; potency is read from the fitted curve at half-maximal effect.

SMILES	p53null 39C tox	PMP22 txn	mTORC1 inh	OvCa metastasis	p53null 32C kill	S16 F2sN tox
CCCCNC(=O)CSc1c2c(nc3ccc(Cl)cc13)CCCC2	136.3%	u	u	3.2%	8.3%	39.8µM*
COc1cc(Nc2nc(SCC(=O)c3ccc(Cl)c(Cl)c3)nc3ccccc23)cc(OC)c1	21.1%	u	11.7µM*	i	-1.4%	-6.0%
CC(C)[C@H](O)C(=O)N[C@@H](C)C(=O)N[C@@H]1C(=O)N(C)CCc2ccccc21	x	x	x	4.0%	x	x
CC(Nc1oc(-c2ccc(COc3ccccc3)o2)nc1C#N)c1ccccc1 (stereo unspecified)	u	u	14.7µM*	u	-9.1%	-7.7%
O=C1C2=C(Nc3ccccc3SC2c2ccc(Cl)c(Cl)c2)c2ccccc21 (stereo unspecified)	41.7%	u	-7.9%	-24.9%	37.0%	u
COc1ccc(NS(=O)(=O)c2ccc(N3CCCCS3(=O)=O)cc2)cc1Cl	5.6%	7.27µM*	-10.1%	11.0%	4.4%	u
CC(C)=CCCC(C)=CCCC(C)=CCSc1ccccc1C(=O)O	x	x	x	-15.4%	x	x
Cc1ccc(-c2cc(-c3ccccc3C)[nH]n2)c(O)c1	-95.8%	x	x	x	12.6µM*	x
CCOC(=O)c1ccc(NC(=O)c2oc3ccc4c(c3c2C)C(=O)CC(C)(CC)O4)cc1 (stereo unspecified)	3.16µM*	u	-5.7%	-3.6%	u	2.1%
Cc1cc(C)c(NC(=O)Cn2c(=O)n(Cc3ccc(C(=O)NCc4ccco4)cc3)c(=O)c3sccc32)c(C)c1	10µM*	u	-6.1%	-1.6%	u	-6.5%
Cc1oc(-c2nc3ccccc3n2C)cc1C(=O)c1ccccc1	11.2µM*	x	x	x	6.31µM*	x
Cc1cc(-c2ccc(C)c(S(=O)(=O)N3CCN(c4cccc(C(F)(F)F)c4)CC3)c2)on1	6.4%	-8.8%	5.0%	-12.3%	-3.5%	0.4%
CCOc1cc(C2c3c(oc4ccccc4c3=O)C(=O)N2Cc2ccccc2Cl)ccc1O (stereo unspecified)	-3.0%	u	-5.9%	-8.1%	-0.9%	2.5%
CC(C)N1[N]C(=C2C=c3cc(O)ccc3=N2)c2c(N)ncnc21	x	x	x	19.7%	x	x
O=S(=O)(Nc1cccc(-c2ccc(N3CCCCC3)nn2)c1)c1cccc(F)c1	10µM*	x	-3.2%	i	u	x
Cn1c(C(=O)NCCc2ccccc2)cc2sc(Cl)cc21	7.94µM*	14.3%	0.1%	0.6%	11.2µM*	-4.6%
CCc1ccc(C2=CC(c3cccc(C)c3)n3c(nc4ccccc43)N2)cc1 (stereo unspecified)	10µM*	u	-4.3%	-6.9%	10µM*	u
COc1ccc(C)cc1Nc1nc(N)c2cc(OC)c(OC)cc2n1	10µM*	u	u	u	u	u
Cc1cccc(-n2ncc3c(NC4CCCC4)ncnc32)c1	36.0%	u	-1.1%	u	12.6µM*	6.5%
COc1ccc(C)cc1S(=O)(=O)NCC(c1cccs1)S(=O)(=O)c1ccc(C)cc1 (stereo unspecified)	10.1%	u	-6.6%	-2.5%	17.4%	25.1µM*
COc1ccc(C2=CC(c3cc(Br)ccc3F)n3c(nc4ccccc43)N2)cc1 (stereo unspecified)	11.2µM*	u	-1.3%	i	12.6µM*	-1.9%
Cc1ccc(CN2c3ccccc3-c3nc(SCC(=O)Nc4c(C)cc(C)cc4C)ncc3S2(=O)=O)cc1	-25.8%	u	-7.9%	3.3%	-9.6%	28.2µM*
CC(C)N(CC[C@H](c1ccccc1)c1cc(CO)ccc1O)C(C)C	x	x	x	17.2%	x	x
COc1ccc(CCN2C(=O)c3[nH]nc(-c4ccccc4O)c3C2c2cccc(OC)c2)cc1 (stereo unspecified)	18.7%	u	14.7µM*	-30.9%	6.5%	u
Cc1ccc(CN2c3ccccc3-c3nc(SCC(=O)NCCc4ccccc4)ncc3S2(=O)=O)cc1	-10.6%	2.8%	6.3%	-9.5%	-0.8%	2.2%
SMILES	p53null 39C tox	PMP22 txn	mTORC1 inh	OvCa metastasis	p53null 32C kill	S16 F2sN tox
COc1cccc(/C=N/Nc2nnc(C)n2N)c1OCc1ccccc1Cl	17.8µM*	x	x	x	x	x
NC(=O)Nc1cc(-c2ccc(CN3CCOCC3)cc2)sc1C(N)=O	x	x	x	7.9%	x	x
C[C@H](NC(=O)c1sccc1OCc1ccc(Cl)cc1)c1ccccc1	x	x	x	-5.8%	x	x
CC(=O)c1ccc(N2CCN(S(=O)(=O)c3ccc4c(c3)CC(C)N4C(=O)C3CCC3)CC2)cc1 (stereo unspecified)	-10.6%	12.8µM*	-7.3%	i	-6.1%	u
Cn1cc(C2=C(c3c4n(c5ccccc35)CCC(CN)C4)C(=O)NC2=O)c2ccccc21 (stereo unspecified)	x	x	x	-21.6%	x	x
CCc1ccccc1N(CC)C(=O)c1cc2c(s1)-c1ccccc1SC2	12.6µM*	u	-4.8%	12.1%	-1.4%	-4.1%
CN(c1ncccc1CNc1nc(Nc2ccc3c(c2)CC(=O)N3)ncc1C(F)(F)F)S(C)(=O)=O	x	x	x	24.2%	x	x
CCn1c(-c2nonc2N)nc2cncc(CNC3CCNCC3)c21	x	x	x	-21.2%	x	x
CC(C)Cn1c(/C=C/c2ccccc2)nc2ccccc21	-6.7%	x	x	x	x	x
CN[C@@H](C)C(=O)N[C@H]1CN(C(=O)CC(C)C)CC[C@H]2CC[C@@H](C(=O)NC(c3ccccc3)c3ccccc3)N2C1=O	x	x	x	-5.2%	x	x
Cc1ccc(O)c(NC(=O)c2noc3c2CCCCC3)c1	12.6µM*	u	-14.0%	i	12.6µM*	-4.9%
Cc1ccc(CSc2nc3cccnc3n2Cc2ccc(C(=O)NCCc3cccs3)cc2)cc1	3.98µM*	u	-19.9%	-26.1%	4.47µM*	-20.5%
Clc1ccc(C(c2ccccc2)c2c[nH]c3ccccc23)s1 (stereo unspecified)	-8.8%	u	u	6.1%	7.0%	27.3%
CCc1ccc(OCC(=O)N(Cc2ccc(C)cc2)Cc2ccco2)cc1	11.0%	u	4.14µM*	1.9%	22.3%	7.6%
O=C(NCCCN1CCN(c2cccc(Cl)c2)CC1)c1ccc2nc(Cc3ccccc3)oc2c1	u	u	-0.7%	-20.6%	60.4%	u
CCCCN(CC)CCNC(=O)C1CCN(c2nnc(C)c3c(C)n(-c4ccc(C)cc4)nc23)CC1	-20.8%	u	14.7µM*	u	18.7%	u
CCCOc1ccc(C(=O)Nc2cccc(NC(=O)c3ccc(Cl)cc3Cl)c2)cc1	u	u	-10.2%	u	u	14.1µM*
O=C(NC[C@H](O)CO)c1ccncc1Nc1ccc(I)cc1F	x	x	x	17.5%	x	x
Cc1ccccc1CN1C(=O)C(O)(CC(=O)c2ccccc2)c2cc(Cl)ccc21 (stereo unspecified)	16.5%	u	11.7µM*	u	38.0%	u
